Results reported in PubChem BioAssay AID1159580 (chemical genetic matrix, 2015).
The whole screen tested about 5,500 compounds, of which about 2,000 (36%) were called active. Roughly 18% stayed inconclusive and do not appear here. Rule as the data show it: active = normalized growth mostly below about 0.91 (no sharp cut-off); inconclusive = no clear call, values can overlap the other calls; inactive = mostly above about 0.92. Some of the results follow.

Assay: chemical genetic growth profiling, strain panel (AID 1159580);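 also: tested at 20 µM; growth read once vehicle control cultures reached saturation at 30 °C; 1 = growth at the plate median or of vehicle wells; lower values mean less growth of the strain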
Details: S. cerevisiae deletion strains, growth OD
[1] = locus YAL040C, strain CLN3, active compounds read low
[2] = locus YCL061C, strain MRC1 (second series), active compounds read low
[3] = locus YDR363W, strain ESC2, active compounds read low
[4] = locus YER002W, strain NOP16, active compounds read low
[5] = locus YGR078C, strain PAC10, active compounds read low
[6] = locus YMR307W, strain GAS1, active compounds read low
[7] = locus YNL175C, strain NOP13, active compounds read low
[8] = locus YNL197C, strain WHI3, active compounds read low
[9] = locus YNL224C, strain SQS1, active compounds read low
[10] = locus YOR083W, strain WHI5 (second series), active compounds read low
[11] = locus YPL055C, strain LGE1, active compounds read low

Measured: normalized growth

COc1cc(-c2ccc(=O)[nH]n2)ccc1OC(F)F
inactive: [1] 0.975 | [2] 1.01 | [3] 0.997 | [4] 1 | [5] 1.01 | locus YJR075W, strain HOC1, active compounds read low 1 | [6] 0.995 | locus YNL128W, strain TEP1, active compounds read low 1.01 | [7] 1.03 | [8] 0.994 | [9] 1.01 | locus YNL322C, strain KRE1, active compounds read low 0.997 | [10] 1.02 | [11] 1.02 | locus YPL241C, strain CIN2, active compounds read low 1

Cn1ccnc1
inactive: locus YAL013W, strain DEP1, active compounds read low 1.01 | [1] 1.01 | [2] 1 | locus YDR150W, strain NUM1, active compounds read low 1 | [3] 1.01 | [4] 1 | [5] 1.01 | locus YMR263W, strain SAP30, active compounds read low 1.01 | [6] 1 | [7] 1 | [8] 1 | [9] 1.01 | [10] 1.02 | [11] 1

CC1(C)CC(O)C2(C)CCC3(C)C(=CCC4C5(C)CCC(O)C(C)(CO)C5CCC43C)C2C1 (stereo unspecified)
inactive: locus YAL021C, strain ccr4, active compounds read low 1.02 | locus YAL026C, strain drs2, active compounds read low 1.03 | locus YAL030W, strain snc1, active compounds read low 1.02 | locus YBL061C, strain skt5, active compounds read low 1.03 | locus YBR009C, strain hhf1, active compounds read low 1.02 | locus YBR023C, strain chs3, active compounds read low 1.03 | locus YBR171W, strain sec66, active compounds read low 1.03 | locus YBR231C, strain swc5, active compounds read low 1.03 | locus YBR279W, strain paf1, active compounds read low 1.02 | locus YCL011C, strain gbp2, active compounds read low 1.03 | locus YCL016C, strain dcc1, active compounds read low 1.03 | locus YCL061C, strain MRC1, active compounds read low 1.02 | locus YCL069W, strain vba3, active compounds read low 1.03 | locus YCR088W, strain abp1, active compounds read low 1.03 | locus YDL005C, strain med2, active compounds read low 1.03 | locus YDL040C, strain nat1, active compounds read low 1.03 | locus YDR001C, strain nth1, active compounds read low 1.02 | locus YDR069C, strain doa4, active compounds read low 1.04 | locus YDR137W, strain rgp1, active compounds read low 0.956 | locus YDR159W, strain sac3, active compounds read low 1.04 | locus YDR195W, strain ref2 1 | locus YDR297W, strain sur2, active compounds read low 1.02 | locus YDR334W, strain swr1, active compounds read low 1.03 | locus YDR335W, strain msn5, active compounds read low 1.03 | locus YDR392W, strain spt3, active compounds read low 1.03 | locus YEL003W, strain gim4, active compounds read low 1.02 | locus YEL037C, strain rad23, active compounds read low 1.02 | locus YEL061C, strain CIN8 (second series), active compounds read low 1.02 | locus YER015W, strain faa2, active compounds read low 1.02 | locus YER016W, strain bim1, active compounds read low 1.03 | locus YER111C, strain swi4, active compounds read low 1.03 | locus YER155C, strain BEM2 (second series), active compounds read low 1.04 | locus YFR010W, strain ubp6, active compounds read low 1.03 | locus YGL167C, strain pmr1, active compounds read low 1.02 | locus YGL173C, strain kem1, active compounds read low 1.03 | locus YGL227W, strain vid30, active compounds read low 1.03 | locus YGL240W, strain doc1, active compounds read low 1.02 | locus YGL253W, strain hxk2, active compounds read low 1.03 | locus YHR013C, strain ard1, active compounds read low 1.04 | locus YHR027C, strain rpn1, active compounds read low 1.02 | locus YHR142W, strain chs7, active compounds read low 1.03 | locus YJL092W, strain hpr5, active compounds read low 1.03 | locus YJL095W, strain BCK1 (second series), active compounds read low 1.04 | locus YJL115W, strain asf1, active compounds read low 1.04 | locus YJL129C, strain trk1, active compounds read low 1.04 | locus YJL154C, strain vps35, active compounds read low 1.02 | locus YJL164C, strain tpk1, active compounds read low 1.03 | locus YJL166W, strain qcr8, active compounds read low 1.02 | locus YJL187C, strain SWE1, active compounds read low 1.02 | locus YKL160W, strain elf1, active compounds read low 1.02 | locus YKR026C, strain gcn3, active compounds read low 1.04 | locus YKR091W, strain srl3, active compounds read low 1.03 | locus YLL001W, strain dnm1, active compounds read low 1.03 | locus YLL026W, active compounds read low 1.03 | locus YLL041C, strain sdh2, active compounds read low 1.03 | locus YLR027C, strain aat2, active compounds read low 1.03 | locus YLR221C, strain rsa3, active compounds read low 1.02 | locus YLR258W, strain gsy2, active compounds read low 1.04 | locus YLR262C, strain YPT6 (second series), active compounds read low 0.994 | locus YLR320W, strain mms22, active compounds read low 1.04 | locus YLR342W, strain FKS1, active compounds read low 1.02 | locus YLR357W, strain rsc2, active compounds read low 1.02 | locus YLR370C, strain arc18, active compounds read low 1.03 | locus YLR384C, strain iki3, active compounds read low 1.03 | locus YML120C, strain ndi1, active compounds read low 1.04 | locus YMR058W, strain fet3, active compounds read low 1.02 | locus YMR125W, strain sto1, active compounds read low 1.04 | locus YMR129W, active compounds read low 1.02 | locus YMR205C, strain PFK2, active compounds read low 1.03 | locus YMR231W, strain pep5, active compounds read low 1.03 | locus YNL071W, strain lat1, active compounds read low 1.02 | locus YNL209W, strain ssb2, active compounds read low 1.03 | locus YNL248C, strain rpa49, active compounds read low 1.02 | locus YNL322C, strain KRE1 (second series), active compounds read low 1.02 | locus YNR049C, strain mso1, active compounds read low 1.04 | locus YOR001W, strain rrp6, active compounds read low 1.04 | locus YOR070C, strain gyp1, active compounds read low 1.03 | locus YOR080W, strain dia2, active compounds read low 1.03 | locus YOR083W, strain WHI5, active compounds read low 1.02 | locus YOR106W, strain vam3, active compounds read low 1.03 | locus YOR265W, strain rbl2, active compounds read low 1.03 | locus YOR270C, strain vph1, active compounds read low 1.03 | locus YOR290C, strain snf2, active compounds read low 1.03 | locus YPL051W, strain arl3, active compounds read low 1.02 | locus YPL078C, strain atp4, active compounds read low 1.03 | locus YPL106C, strain sse1, active compounds read low 1.05 | locus YPL240C, strain hsp82, active compounds read low 1.03
